Laboratory results reported in PubChem BioAssay (NCI).
About 79,000 compounds went through this panel and 15% of them were active in at least one assay; those are over-represented in the sample as a whole. Activity calls are given as the source filed them. Rule as the data show it: active = growth inhibition above about 70%; inactive = the rest.

Experiments:
[1] = NCI Yeast Anticancer Drug Screen. Data for the rad52 strain (AID 147);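 also: 0% = growth of vehicle-treated control cultures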; conditions: S. cerevisiae rad52 mutant growth inhibition, active compounds read high
How it was run: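 Yeast strain carrying a DNA damage repair alteration was exposed to test compounds. Growth inhibition was measured relative to vehicle-treated controls.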

[2] = NCI Yeast Anticancer Drug Screen. Data for the wt1 strain (AID 149);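 also: 0% = growth of vehicle-treated wt1 cultures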; conditions: S. cerevisiae wt1 strain (SPY 50644) growth inhibition, active compounds read high
How it was run: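 Yeast wt1 strain exposed to compounds; growth inhibition measured relative to vehicle-treated controls.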

[3] = NCI Yeast Anticancer Drug Screen. Data for the rad50EPP+ strain (AID 151);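 also: 0% = growth of vehicle-treated control cultures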; conditions: S. cerevisiae rad50 mutant strain, active compounds read high
How it was run: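 Yeast strain carrying rad50 alteration (rad50EPP+) exposed to compounds; growth inhibition measured relative to vehicle-treated controls.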

[4] = NCI Yeast Anticancer Drug Screen. Data for the mgt1 strain (AID 153); conditions: S. cerevisiae mgt1 mutant growth inhibition, active compounds read high
How it was run: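 Yeast mgt1 strain (DNA repair/cell-cycle alteration panel) exposed to compounds; growth inhibition measured relative to vehicle-treated controls.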

[5] = NCI Yeast Anticancer Drug Screen. Data for the rad50 strain (AID 155);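 also: 0% = growth of vehicle-only cultures of the same strain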; conditions: S. cerevisiae rad50 strain growth inhibition, active compounds read high
How it was run: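 Yeast carrying a defined DNA repair defect were exposed to test compounds, and growth was compared with vehicle-treated controls to give percent inhibition.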

[6] = NCI Yeast Anticancer Drug Screen. Data for the mec2-1 strain (AID 157); conditions: S. cerevisiae mec2-1 strain, active compounds read high
How it was run: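 mec2-1 yeast strain, carrying an alteration in DNA damage repair or cell cycle control, was exposed to compounds; growth inhibition was measured relative to vehicle-treated controls.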

[7] = NCI Yeast Anticancer Drug Screen. Data for the rad14 strain (AID 159);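 also: 0% = growth of vehicle-treated control cultures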; conditions: S. cerevisiae rad14 strain growth inhibition, active compounds read high
How it was run: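 Yeast cells carrying a defined DNA-repair defect were exposed to compounds, and growth inhibition was calculated relative to vehicle-treated control cultures.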

[8] = NCI Yeast Anticancer Drug Screen. Data for the sgs1 mgt1 strain (AID 161);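 also: 0% = growth of cultures given vehicle only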; conditions: S. cerevisiae sgs1 mgt1 strain, active compounds read high
How it was run: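 Yeast cells carrying a defined DNA-repair defect were exposed to test compounds. Growth inhibition was measured relative to vehicle-treated controls.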

[9] = NCI Yeast Anticancer Drug Screen. Data for the CLN2oe strain (AID 163);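 also: 0% = growth of vehicle-only control cultures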; conditions: S. cerevisiae CLN2oe strain, active compounds read high
How it was run: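 Yeast cells carrying a defined cell-cycle control alteration were exposed to test compounds. Growth inhibition was scored against vehicle-treated control cultures.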

[10] = NCI Yeast Anticancer Drug Screen. Data for the cln2 rad14 strain (AID 165);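 also: 0% = growth equal to vehicle treated cultures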; conditions: S. cerevisiae cln2 rad14 strain, active compounds read high
How it was run: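 Yeast carrying cln2 and rad14 alterations (cell cycle control and DNA damage repair) were exposed to compounds. Growth inhibition was measured against vehicle-treated controls.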

[11] = NCI Yeast Anticancer Drug Screen. Data for the bub3 strain (AID 167); conditions: S. cerevisiae bub3 mutant strain, active compounds read high
How it was run: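 Compounds were applied to a genetically altered yeast strain carrying a cell-cycle control defect. Growth inhibition was scored against vehicle-treated controls.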

[12] = NCI Yeast Anticancer Drug Screen. Data for the wt2 strain (AID 169);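 also: 0% = growth of vehicle-treated yeast cultures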; conditions: S. cerevisiae wt2 strain growth inhibition, active compounds read high
How it was run: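 Yeast cells were exposed to test compounds, and growth inhibition was measured relative to vehicle-treated controls.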

[13] = NCI Yeast Anticancer Drug Screen. Data for the mlh1 strain (AID 171);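 also: 0% = growth of vehicle-treated control cultures of the same strain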; conditions: S. cerevisiae mlh1 strain growth inhibition, active compounds read high
How it was run: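 Yeast carrying a defined genetic alteration in DNA damage repair or cell cycle control were exposed to test compounds. Growth inhibition was measured relative to vehicle-treated controls.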

[14] = NCI Yeast Anticancer Drug Screen. Data for the sgs1 strain (AID 173);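 also: 0% = growth of vehicle-only control cultures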; conditions: S. cerevisiae sgs1 mutant, active compounds read high
How it was run: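 Yeast mutant strains carrying defined defects in DNA damage repair or cell cycle control were exposed to test compounds. Growth inhibition was scored against vehicle-treated controls.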

[15] = NCI Yeast Anticancer Drug Screen. Data for the mlh1 rad18 strain (AID 175); conditions: S. cerevisiae mlh1 rad18 strain growth inhibition, active compounds read high
How it was run: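 Growth inhibition of the yeast strain was measured after compound exposure and expressed relative to vehicle-treated controls. The strain carries defined defects in DNA damage repair.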

[16] = NCI Yeast Anticancer Drug Screen. Data for the rad18 strain (AID 177); conditions: S. cerevisiae rad18 mutant growth inhibition, active compounds read high
How it was run: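 Yeast carrying a defined DNA damage repair alteration were exposed to compounds. Growth inhibition was expressed relative to vehicle-treated controls.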

[17] = at 5.0 µM (retest, dose inferred, filed as 0.5)
[18] = at 50.0 µM (retest, dose inferred, filed as 5.0)

Measured: growth inhibition

CC(=O)/C(=C\c1ccc(Cl)c(Cl)c1)C(=O)C(C)CN(C)C (stereo unspecified)
active: [1]; at 100.0 µM 91% | [2]; at 100.0 µM 90% | [3]; at 100.0 µM 90% | [4]; at 100.0 µM 93% | [5]; at 100.0 µM 91% | [6]; [18] 76% | [6]; at 50.0 µM 87.5% | [6]; at 100.0 µM 93% | [7]; at 100.0 µM 92% | [8]; [18] 97% | [8]; at 50.0 µM 85.7% | [9]; at 100.0 µM 81% | [10]; [18] 93% | [10]; at 50.0 µM 81.2% | [11]; [18] 96% | [11]; at 50.0 µM 82.8% | [11]; at 100.0 µM 93% | [12]; at 33.0 µM 88% | [12]; at 100.0 µM 98% | [13]; at 100.0 µM 93% | [14]; at 33.0 µM 76% | [14]; at 100.0 µM 97% | [15]; [18] 97% | [15]; at 50.0 µM 90.3% | [16]; at 33.0 µM 82% | [16]; at 100.0 µM 93%
inactive: [1]; at 1.2 µM 19% | [1]; at 3.7 µM 21% | [1]; at 11.0 µM 33% | [1]; at 33.0 µM 52% | [2]; at 1.2 µM -12% | [2]; at 3.7 µM -13% | [2]; at 11.0 µM -12% | [2]; at 33.0 µM 10% | [3]; at 1.2 µM 7% | [3]; at 3.7 µM 7% | [3]; at 11.0 µM 3% | [3]; at 33.0 µM 37% | [4]; at 1.2 µM 6% | [4]; at 3.7 µM -2% | [4]; at 11.0 µM 10% | [4]; at 33.0 µM 46% | [5]; at 1.2 µM 26% | [5]; at 3.7 µM 22% | [5]; [17] 14% | [5]; at 11.0 µM 18% | [5]; at 33.0 µM 62% | [5]; [18] 36% | [5]; at 50.0 µM 64.4% | [6]; at 1.2 µM 19% | [6]; at 3.7 µM 29% | [6]; [17] 9% | [6]; at 11.0 µM 38% | [6]; at 33.0 µM 51% | [7]; at 1.2 µM -3% | [7]; at 3.7 µM 2% | [7]; at 11.0 µM -8% | [7]; at 33.0 µM 22% | [8]; [17] -8% | [9]; at 1.2 µM 8% | [9]; at 3.7 µM -2% | [9]; at 11.0 µM 17% | [9]; at 33.0 µM 44% | [10]; [17] -1% | [11]; at 1.2 µM 7% | [11]; at 3.7 µM -1% | [11]; [17] 12% | [11]; at 11.0 µM 11% | [11]; at 33.0 µM 53% | [12]; at 1.2 µM -12% | [12]; at 3.7 µM -6% | [12]; at 11.0 µM -1% | [13]; at 1.2 µM 6% | [13]; at 3.7 µM -2% | [13]; at 11.0 µM 10% | [13]; at 33.0 µM 46% | [14]; at 1.2 µM 40% | [14]; at 3.7 µM 48% | [14]; at 11.0 µM 64% | [15]; [17] 16% | [16]; at 1.2 µM 26% | [16]; at 3.7 µM 30% | [16]; at 11.0 µM 55%

CC1(C)CC(=O)C(/C=N/c2nc(-c3ccc(Br)cc3)cs2)=C(O)C1
active: [1]; at 33.0 µM 95% | [1]; at 100.0 µM 97% | [2]; at 33.0 µM 91% | [3]; at 33.0 µM 95% | [3]; at 100.0 µM 98% | [4]; at 33.0 µM 96% | [4]; at 100.0 µM 98% | [5]; at 33.0 µM 94% | [5]; [18] 96% | [5]; at 50.0 µM 99% | [5]; at 100.0 µM 97% | [6]; at 33.0 µM 96% | [6]; [18] 97% | [6]; at 50.0 µM 97.5% | [6]; at 100.0 µM 98% | [7]; at 33.0 µM 95% | [7]; at 100.0 µM 98% | [8]; [18] 98% | [8]; at 50.0 µM 99.2% | [9]; at 33.0 µM 93% | [9]; at 100.0 µM 97% | [10]; [18] 97% | [10]; at 50.0 µM 98.3% | [11]; at 33.0 µM 96% | [11]; [18] 98% | [11]; at 50.0 µM 98.8% | [11]; at 100.0 µM 98% | [12]; at 33.0 µM 93% | [12]; at 100.0 µM 98% | [13]; at 33.0 µM 96% | [13]; at 100.0 µM 98% | [14]; at 33.0 µM 97% | [14]; at 100.0 µM 98% | [15]; [18] 99% | [15]; at 50.0 µM 98.8% | [16]; at 33.0 µM 96% | [16]; at 100.0 µM 97%
inactive: [1]; at 1.2 µM 11% | [1]; at 3.7 µM 20% | [1]; at 11.0 µM 53% | [2]; at 1.2 µM 1% | [2]; at 3.7 µM 4% | [2]; at 11.0 µM 17% | [2]; at 100.0 µM 60% | [3]; at 1.2 µM 5% | [3]; at 3.7 µM 17% | [3]; at 11.0 µM 51% | [4]; at 1.2 µM 4% | [4]; at 3.7 µM 6% | [4]; at 11.0 µM 37% | [5]; at 1.2 µM 3% | [5]; at 3.7 µM 32% | [5]; [17] -4% | [5]; at 11.0 µM 48% | [6]; at 1.2 µM 7% | [6]; at 3.7 µM 11% | [6]; [17] -10% | [6]; at 11.0 µM 35% | [7]; at 1.2 µM 6% | [7]; at 3.7 µM 6% | [7]; at 11.0 µM 36% | [8]; [17] -8% | [9]; at 1.2 µM 1% | [9]; at 3.7 µM 7% | [9]; at 11.0 µM 31% | [10]; [17] 65% | [11]; at 1.2 µM 3% | [11]; at 3.7 µM 3% | [11]; [17] -22% | [11]; at 11.0 µM 24% | [12]; at 1.2 µM 0% | [12]; at 3.7 µM 3% | [12]; at 11.0 µM 29% | [13]; at 1.2 µM 3% | [13]; at 3.7 µM 5% | [13]; at 11.0 µM 30% | [14]; at 1.2 µM 10% | [14]; at 3.7 µM 15% | [14]; at 11.0 µM 49% | [15]; [17] 0% | [16]; at 1.2 µM 2% | [16]; at 3.7 µM 5% | [16]; at 11.0 µM 37%
